From paper PMC4336329 (PLoS ONE, 2015)
Screen size: about 310,000 compounds; about 14,000 (4.5%) showed an effect of 50% or more. Effects have a minus sign here. The full list was thinned out, with strong results kept by preference.

Target: human ether-à-go-go-related gene (hERG) potassium channel (human, UniProt Q12809)
Experiment: primary screen, population patch clamp on CHO cells stably expressing hERG; higher = less effect of the substance
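Also: peak tail current of the secondary pulse compared with the same well before compound.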

Chain of human ether-à-go-go-related gene (hERG) potassium channel (Q12809 whole entry, looked up): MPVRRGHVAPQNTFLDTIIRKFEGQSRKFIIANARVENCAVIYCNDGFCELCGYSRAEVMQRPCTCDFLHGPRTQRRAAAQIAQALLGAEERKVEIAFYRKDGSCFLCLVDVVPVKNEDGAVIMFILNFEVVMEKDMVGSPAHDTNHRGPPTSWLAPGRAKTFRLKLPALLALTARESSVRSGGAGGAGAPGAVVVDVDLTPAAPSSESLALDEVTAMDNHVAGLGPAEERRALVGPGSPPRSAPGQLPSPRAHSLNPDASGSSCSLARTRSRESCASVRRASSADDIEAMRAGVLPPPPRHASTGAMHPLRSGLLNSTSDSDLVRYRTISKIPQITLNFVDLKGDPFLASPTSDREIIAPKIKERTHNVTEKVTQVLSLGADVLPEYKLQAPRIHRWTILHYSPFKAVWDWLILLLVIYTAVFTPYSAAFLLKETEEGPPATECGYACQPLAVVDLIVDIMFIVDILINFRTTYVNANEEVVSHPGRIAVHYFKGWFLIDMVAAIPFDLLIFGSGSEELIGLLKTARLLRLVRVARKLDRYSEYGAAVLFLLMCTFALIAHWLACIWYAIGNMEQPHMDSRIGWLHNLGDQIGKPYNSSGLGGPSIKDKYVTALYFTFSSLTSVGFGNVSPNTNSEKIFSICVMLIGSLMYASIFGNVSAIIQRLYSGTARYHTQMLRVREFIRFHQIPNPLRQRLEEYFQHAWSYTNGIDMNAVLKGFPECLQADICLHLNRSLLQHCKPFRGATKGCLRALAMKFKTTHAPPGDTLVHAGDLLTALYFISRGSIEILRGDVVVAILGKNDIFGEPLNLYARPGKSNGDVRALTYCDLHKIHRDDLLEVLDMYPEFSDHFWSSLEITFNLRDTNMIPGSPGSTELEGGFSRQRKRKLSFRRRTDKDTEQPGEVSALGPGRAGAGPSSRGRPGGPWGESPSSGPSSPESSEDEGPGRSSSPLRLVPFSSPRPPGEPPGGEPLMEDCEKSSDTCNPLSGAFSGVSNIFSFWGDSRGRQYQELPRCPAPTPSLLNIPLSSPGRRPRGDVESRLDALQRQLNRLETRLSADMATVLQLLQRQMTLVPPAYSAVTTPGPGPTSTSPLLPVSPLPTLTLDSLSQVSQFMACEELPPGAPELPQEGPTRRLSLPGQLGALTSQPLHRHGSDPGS

SMILES | hERG current change (%, negative = inhibition) at 10uM [%]
O=C(Oc1ccc(N(C(=O)c2ccncc2)S(=O)(=O)c2cccs2)cc1)c1ccncc1 | 3.77
COc1ccc(C(O)c2coc3ccc(O)c(CN(C)C)c23)cc1 (centres unmarked) | -47.9
CCN1C(=O)[C@H]2[C@@H](c3ccc(C)cc3)N3C(=O)N(c4ccc(C(F)(F)F)cc4)C(=O)[C@@]3(CC(C)C)[C@H]2C1=O | 14.6
CCc1ccccc1NC(=O)N1C2CCCC1CC(NC(C)=O)C2 (centres unmarked) | 21.4
CC(=O)c1cccc(CN2CCCC(C(=O)c3ccc4c(c3)OCO4)C2)c1 (centres unmarked) | -64.9
COC(=O)C1=C[C@@H](C(=O)OC)[C@@H]2C3=C(C(=O)[C@]2(C)NC(=O)c2ccccc2)[C@H](C)n2c(=O)n(-c4ccccc4)c(=O)n2[C@@H]3C1 | 7.6
CCCCOP(=O)(OCCCC)/C(C#N)=C(/C)O | 13.1
O=S(=O)(NCC(c1cccnc1)N1CCOCC1)c1ccccc1 (centres unmarked) | 4.6
CC1CCc2c(sc3nc(CN4CCOCC4)nc(N4CCc5ccccc5C4)c23)C1 (centres unmarked) | -8.23
O=C(Nc1cccc(C(F)(F)F)c1)c1cc(S(=O)(=O)N2CCCCC2)ccc1N1CCOCC1 | -8.02
CCN(CC)CCCN1C(=O)CSC1c1ccc2c(c1)OCO2.Cl (centres unmarked) | -39.2
CCCCN(C(=O)c1ccc(S(=O)(=O)N2CCCC2)cc1)C1CCS(=O)(=O)C1 (centres unmarked) | -0.0452
COc1ccc(NC(=O)CCCN(C)S(=O)(=O)c2ccc(C)cc2)cc1 | -26.8
Cc1ccc(S(=O)(=O)NCC(c2cccnc2)N2CCN(Cc3ccccc3)CC2)cc1 (centres unmarked) | -73.1
Cc1cccc(NC(=O)c2ccccc2NC(=O)C(C)(C)C)n1 | -0.982
Clc1ccc(CN2CCc3c([nH]c4ccccc34)C2)cc1Cl | -28.2
COC(=O)c1cc(CSc2ncnc3sccc23)oc1C | 16.6
Fc1ccc(Nc2c3c(nc4ccccc24)CCC3)cc1 | -64.3
O=C(Nc1ccc(F)cc1)c1oc2ccccc2c1NC(=O)C1CCCC1 | -4.15
Cc1n[nH]c(=O)c2c(NC(=O)CSc3nc4ccccc4c(=O)n3CCCO)oc(C)c12 | -21.2
Cc1ccc(CN2CCN(Cc3cnc(C)s3)CC2CCO)o1 (centres unmarked) | -1.95
CCCCOC(=O)C(C)Sc1n[nH]c(=O)[nH]c1=O (centres unmarked) | -5.93

SMILES | hERG current change (%, negative = inhibition) at 10uM [%]
O=[N+]([O-])c1ccc(C(O)CN2CCOCC2)cc1 (centres unmarked) | 18.5
COc1ccc2oc(C(=O)c3ccccc3)c(N)c2c1 | 4.76
Cc1cccc(NC(=O)CSCC(=O)Nc2ccccc2N2CCCCC2)c1 | -1.89
Br.COc1ccc(C2=CSC3=NCCN23)cc1Br | -50.7
Cc1onc(-c2ccccc2Cl)c1C(=O)Nc1ccc(-c2cn3cccnc3n2)cc1 | 26
O=C(NCc1ccco1)c1csc(Nc2ccccc2Cl)n1 | -63.1
O=C(CN1CCOCC1)NNc1nc(-c2ccccc2)c2cc(Br)ccc2n1 | -38.7
CC(=O)c1ccc(S(=O)(=O)N2CCN(CC(=O)NC(=O)NC3CCCCC3)CC2)cc1 | -16.8
Cc1cccn2c(=O)c(C=NCc3ccccc3)c(NCCO)nc12 | 0.417
O=C(c1ccc(-n2cncn2)c([N+](=O)[O-])c1)N1CCN(S(=O)(=O)c2c(F)cccc2F)CC1 | -56.8
COc1ccc(/C=C(/NC(=O)c2ccccc2)C(=O)NCc2ccncc2)cc1 | -44.5
Cc1nn(C(=O)c2ccco2)c(C)c1Sc1ccc(Br)cc1 | -4.64
CCN(CC)CCn1c2c(c(SCC(=O)Nc3ccc4c(c3)OCCO4)nc1=O)CCCC2 | -20.4
CCCNC(=O)c1ccccc1N1CCN(CCCCN2C(=O)C3CCCCN3C2=O)CC1.Cl.O (centres unmarked) | -33.5
Cn1c(C(=O)NC2CC2)cc(=O)n(C)c1=O | -8
Cc1noc(C)c1COc1ccccc1C(=O)NC1CCC(C)CC1 (centres unmarked) | 0.497
CCOC(=O)N1CCC(NC(=O)CC(NS(=O)(=O)c2ccc(C)cc2)c2ccco2)CC1 (centres unmarked) | -7.75
CCN1CCN(c2ccc(NC(=O)C(C)C)cc2Cl)CC1 | -20
COc1ccc(CCNCc2ccncc2)cc1.O=C(O)C(=O)O | -13.7
CCOC(=O)NNc1ccccc1 | 6.88
CCOC(=O)N1CCN(C(=O)c2sc3nc(-c4ccc(F)cc4)cn3c2C)CC1 | -62.1
CCOc1ccc(NC(=O)CN(C)S(=O)(=O)c2ccc3c(c2)CCC(=O)N3)cc1 | -41.3

SMILES | hERG current change (%, negative = inhibition) at 10uM [%]
O=C(Nc1c(C(=O)N2CCC(N3CCCCC3)CC2)oc2ccccc12)c1c(F)cccc1F | -51.7
COc1ccc(C2C(=O)N(C3CCCCC3)CC(=O)N2C2CCCCC2)cc1 (centres unmarked) | -51.7
COc1ccc(CN2CCN(Cc3cn(C)nc3-c3ccccc3)CC2CCO)c(C)c1C (centres unmarked) | -72.4
CN1C(=O)NC(c2ccccc2)(C(F)(F)F)S/C1=C(/C#N)c1nnc(N2CCOCC2)n1-c1ccccc1 (centres unmarked) | -30.3
CC(C)(C)NCc1cc(Br)ccc1OCc1cccs1.Cl | -52.5
COc1ccc(-c2csc(N3CCN(c4cc5c(cc4Cl)nc(-c4ccncc4)n5CCOCCO)CC3)n2)cc1 | 12.6
CC(C)CN(CCCNC(=O)CN1N=C(c2ccc(Cl)cc2)CCC1=O)CC(C)C | -21.8
O=S(=O)(NCC(c1cccnc1)N1CCOCC1)c1ccc(Cl)cc1 (centres unmarked) | 4.89
Cc1ccc(NC(=O)[C@@H]2CCCN2S(=O)(=O)c2ccccc2C(F)(F)F)cc1S(=O)(=O)N1CCOCC1 | -21.4
O=C1OC2(c3ccccc3)C3CCCC2C13 | 11.1
CCOC(=O)C1=C(C)N(CCO)C(=O)NC1c1cccc(O)c1 (centres unmarked) | 18.8
CCN(CC)c1nc2ccccc2n2cnnc12 | -16.4
COC(=O)CCCC1=CC2=CC(=O)C(C)(OC(=O)c3cccs3)C(=O)C2=CN1Cc1ccc2c(c1)OCO2 (centres unmarked) | -7.74
CCOC(=O)C1=C(c2ccccc2)NC(N)=NC1c1ccc(OCc2ccc(Cl)cc2)c(OC)c1 (centres unmarked) | -36.8
COCCn1c(=N)c(C(=O)NCCc2ccc(OC)cc2)cc2c(=O)n3cccc(C)c3nc21 | -84.8
O=C(NCCc1ccccc1)C1CCC(=O)N1CCc1ccccc1 (centres unmarked) | 8.78
CC1Cc2ccccc2N1C(=O)CSc1nn2c(=O)c(C(C)(C)C)nnc2s1 (centres unmarked) | 0.00368
COc1ccc2c(c1)C1C=CCC1C(c1cc3c(cc1Br)OCO3)N2 (centres unmarked) | 1.4
CSc1nc(SCC(=O)NCc2ccco2)c2c3c(sc2n1)CN(C)CC3 | -0.986
COCc1ccc(C(=O)N2CCCC(N3CCN(c4ccc(F)cc4)CC3)C2)o1 (centres unmarked) | -47.3
CCOc1cc(C)c(Cl)cc1S(=O)(=O)n1nnc2ccccc21 | 6.52
CCCCOC(=O)c1ccc(NC(=O)CSCc2n[nH]c(=O)[nH]2)cc1 | 1.91

SMILES | hERG current change (%, negative = inhibition) at 10uM [%]
COC(=O)c1ccc(COc2ccc(CNCc3ccc(Cl)cc3)cc2)cc1 | -0.414
Cc1ccc(OCCCCN2CCCC(C)C2)c([N+](=O)[O-])c1.O=C(O)C(=O)O (centres unmarked) | -69
CN1C(CC(=O)Nc2ccc(Br)cc2)c2ccccc2CC1(C)C (centres unmarked) | -38.2
Cc1c(NC(=O)C2CC(c3c(F)cccc3Cl)=NO2)c(=O)n(-c2ccccc2)n1C (centres unmarked) | 14.7
COc1ccc(Cl)cc1NC(=O)CN1CCN(Cc2ccccc2)CC1 | -68.9
c1ccc(CNc2c3ccccc3nc3ccccc23)cc1 | -77.1
O=C(O)CC1Sc2ccccc2NC1=O (centres unmarked) | -13.4
Cc1ccc(NC(=O)CN2CCCC2)cc1.Cl | 19.1
O=C(N/N=C/c1cccnc1)c1ccc2c(c1)OCCO2 | 8.1
COc1ccccc1CC(=O)NC1CCN(Cc2ccccc2)CC1 | 1.52
O=C(CCN1CCOCC1)NCC(=O)Nc1ccc(Br)cc1C(=O)c1ccccc1 | -49.5
COc1ccc(C(=O)N/N=C\C(C)=C\c2ccccc2)cc1OC | -61.4
NC(=O)C1(N2CCCCC2)CCN(C2CC(=O)N(Cc3ccc(N4CCCC4=O)cc3)C2=O)CC1 (centres unmarked) | 5.32
CSc1ccccc1N1CCN(C(=O)Nc2ccc3c(c2)NC(=O)CO3)CC1 | -56.3
CC1CN(c2nnnn2-c2ccccc2)CC(C)O1 (centres unmarked) | -23.1
COC(=O)C1CCN(C(=O)COC(=O)Cc2c[nH]c3ccccc23)CC1 | 3.1
CCn1c(SCC(=O)Nc2cccc(OC)c2)nc2ccccc2c1=O | -47.1
Cc1sc2ncnc(N3CCC(C(=O)N(C)CC(=O)Nc4ccccc4Cl)CC3)c2c1C | -67.7
CCOc1ccc(NC(=O)CN(C)C(=O)c2c(-c3c(F)cccc3Cl)noc2C)cc1OCC | -3.83
O=C1CCC(C(=O)N(Cc2ccco2)C2(C(=O)NC3CCCC3)CCCCC2)N1 (centres unmarked) | 13.4
